The source of these data is PubChem BioAssay.

Calls of active or inactive are those of the source.

For experiment [1], the system named is Plasmodium falciparum Sir2 (PF13_0152, Sir2A). Put plainly: Plasmodium falciparum Sir2A binding compounds – biochemical, small-molecule microarray, 635 nm fluorescence, primary screen (AID 1098).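 Note: score merges spot fluorescence intensity with its signal-to-noise ratio.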 The settings on record: fluorescence 635 nm, higher = more signal.
A short description of experiment [2]: probe aDKK1 binding to arrayed compounds – biochemical, biotinylated probe, 635/667 nm fluorescence, primary screen (AID 1099).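 Note: score merges 667nm spot fluorescence with signal to noise across triplicate slides.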 The following applies: small-molecule microarray, higher = more signal.
A short description of experiment [3]: probe aCHRDL2 binding to arrayed compounds – biochemical, biotinylated probe, 635/667 nm fluorescence, primary screen (AID 1100). The settings on record: small-molecule microarray, higher = more signal.
Experiment [4] is described as follows: change in splice reporter luminescence, either direction, cell-based, HEK293, spliceosome inhibition project, primary screen (AID 1101).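 Note: HEK293 cells carrying a splicing-competent luciferase reporter gene; test concentration not given here.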 The settings on record: HEK293 splicing luciferase reporter, 24 h, higher = more signal, called active from +8 up or from −8 down.
Experiment [5] concerns the target Fibroblast growth factor 10 (Homo sapiens) (UniProt O15520). Nature of the experiment: compounds binding fibroblast growth factor 10 – biochemical, small-molecule microarray, 635 nm fluorescence, primary screen (AID 1102). The following applies: FGF10 binding, fluorescence 635 nm, higher = more signal.
The test system of experiment [6] is glycogen synthase kinase-3 (GSK3A per assay name; protocol says GSK3B). Put plainly: compounds binding glycogen synthase kinase-3 – biochemical, small-molecule microarray, 635 nm fluorescence, GSK3A, primary screen (AID 1103). Note: the record names both GSK3A and GSK3B. The following applies: fluorescence 635 nm, higher = more signal.
Experiment [7] concerns the target Epidermal growth factor receptor (Homo sapiens) (UniProt P00533). Nature of the experiment: compounds binding epidermal growth factor receptor – biochemical, small-molecule microarray, 635 nm fluorescence, primary screen (AID 1104).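 Note: score merges 667 nm emission intensity with spot signal to noise over triplicate slides.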 The settings on record: EGFR binding, higher = more signal.
Experiment [8] has as its target Follistatin-related protein 3 (Homo sapiens) (UniProt O95633). Nature of the experiment: compounds binding follistatin-related protein 3 – biochemical, small-molecule microarray, 635 nm fluorescence, primary screen (AID 1105).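 Note: score merges emission near 667 nm and signal to noise per printed spot across three slides.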 The settings on record: FSTL3 binding, higher = more signal.
Experiment [9] addresses Dickkopf-related protein 1 (Homo sapiens) (UniProt O94907). Nature of the experiment: small molecules binding DKK1 protein – biochemical, small-molecule microarray, 635 nm fluorescence scan, primary screen (AID 1106).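 Note: score merges emission near 667 nm with signal to noise over three replicate slides.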 The following applies: higher = more signal.
For experiment [10], the system named is Inhibin beta A chain (activin A). Put plainly: small molecules binding activin A – biochemical, small-molecule microarray, 635 nm fluorescence scan, primary screen (AID 1107).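 Note: mouse activin A protein probed at 4.33 µg/mL on printed slides; score merges bound-protein fluorescence near 667 nm with spot signal-to-noise.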 The settings on record: INHBA, higher = more signal.
Experiment [11] has as its system Human papillomavirus type 1a protein E7 (residues 44-93). Nature of the experiment: small molecules binding HPV E7 44-93 – biochemical, small-molecule microarray, residues 44-93, 635 nm fluorescence, primary screen (AID 1108).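 Note: E7 fragment applied at 1 µg/mL in TBST for 1 h at 4 C; score combines spot fluorescence with its signal to noise ratio.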 The following applies: fluorescence 635 nm, higher = more signal.
Experiment [12] is described as follows: hepatitis C replication reporter changes, two-sided – Huh7 cells, luciferase reporter, HCV replication inhibitor project, primary screen (AID 1109).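 Note: huh7 hepatoma cells harbouring a luciferase neomycin HCV replicon reporter; luciferase luminescence as measure of HCV replicon replication; test concentration not given here.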 The settings on record: Huh7 HCV replicon luciferase reporter, 48 h; higher = more signal.
Experiment [13] addresses Left-right determination factor 2 (Homo sapiens) (UniProt O00292). Put plainly: small molecules binding LEFTY2 protein – biochemical, small-molecule microarray, 635 nm fluorescence scan, primary screen (AID 1110). The following applies: higher = more signal.
Experiment [14] concerns the target Calmodulin-1 (Homo sapiens) (UniProt P0DP23). Nature of the experiment: small molecules binding calmodulin-1 with EGTA – biochemical, small-molecule microarray, Cy5-labelled CALM1, profiling panel (AID 1111).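 Note: labelled calmodulin applied in Tris saline Tween buffer holding calcium plus EGTA and DTT.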 The following applies: Cy5-CALM1 binding fluorescence, higher = more signal.
Experiment [15] has the same target. Nature of the experiment: small molecules binding Ca-loaded calmodulin-1 – biochemical, small-molecule microarray, Cy5-labelled CALM1, plus calcium, artefact control for SMM control-protein annotation, profiling panel (AID 1112).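 Note: score merges spot fluorescence with signal to noise from triplicate slides.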 The following applies: Cy5-CALM1 binding fluorescence, higher = more signal.
A short description of experiment [16]: probe aWnt5a binding to arrayed compounds – biochemical, biotinylated probe, 635/667 nm fluorescence, primary screen (AID 1113).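 Note: score merges 667 nm fluorescence intensity with signal-to-noise per printed feature.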 The following applies: small-molecule microarray, higher = more signal.
Experiment [17] in a line: probe aShh binding to arrayed compounds – biochemical, biotinylated probe, 635/667 nm fluorescence, primary screen (AID 1114).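 Note: probe is biotin-labelled aShh protein from a stem cell growth factor screen; measures binding of labelled protein to compounds printed on the slide; score merges feature fluorescence at 667 nm with signal-to-noise.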 The settings on record: small-molecule microarray, higher = more signal.
Experiment [18] can be described thus: probe aNog binding to arrayed compounds – biochemical, biotinylated probe, 635/667 nm fluorescence, primary screen (AID 1115).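 Note: probe is biotinylated aNog protein used at 0.15 µg/mL for 1 h at 4 C; z-score combines 667 nm fluorescence of each spot with its signal to noise.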 The following applies: small-molecule microarray, higher = more signal.
For experiment [19], the target named is Torsin-1A-interacting protein 1 (Homo sapiens) (UniProt Q5JTV8). Nature of the experiment: compound microarray binding of lysate hLAP1 – cell lysate, small-molecule microarray, COS7 lysate, 635/667 nm fluorescence, primary screen (AID 1116). The settings on record: 635 nm fluorescence, higher = more signal.
Experiment [20] addresses Alpha-bungarotoxin (Bungarus multicinctus) (UniProt P60615). Put plainly: compounds binding labelled alpha-BTX control protein – biochemical, small-molecule microarray, Alexa647 label, 635/667 nm fluorescence, artefact control for SMM control protein annotation, profiling panel (AID 1117). The settings on record: alpha-BTX-A647 binding fluorescence, higher = more signal.

Sequence of Follistatin-related protein 3 (Homo sapiens) (O95633 whole entry, looked up): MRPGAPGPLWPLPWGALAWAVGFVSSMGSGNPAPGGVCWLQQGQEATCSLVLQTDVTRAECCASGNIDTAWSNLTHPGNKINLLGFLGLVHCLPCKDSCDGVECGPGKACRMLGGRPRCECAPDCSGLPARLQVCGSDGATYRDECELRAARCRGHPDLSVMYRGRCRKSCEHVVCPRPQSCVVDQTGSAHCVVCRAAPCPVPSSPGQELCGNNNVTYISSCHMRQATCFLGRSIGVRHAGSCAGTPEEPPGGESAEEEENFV
Sequence of Epidermal growth factor receptor (Homo sapiens) (P00533 whole entry, looked up): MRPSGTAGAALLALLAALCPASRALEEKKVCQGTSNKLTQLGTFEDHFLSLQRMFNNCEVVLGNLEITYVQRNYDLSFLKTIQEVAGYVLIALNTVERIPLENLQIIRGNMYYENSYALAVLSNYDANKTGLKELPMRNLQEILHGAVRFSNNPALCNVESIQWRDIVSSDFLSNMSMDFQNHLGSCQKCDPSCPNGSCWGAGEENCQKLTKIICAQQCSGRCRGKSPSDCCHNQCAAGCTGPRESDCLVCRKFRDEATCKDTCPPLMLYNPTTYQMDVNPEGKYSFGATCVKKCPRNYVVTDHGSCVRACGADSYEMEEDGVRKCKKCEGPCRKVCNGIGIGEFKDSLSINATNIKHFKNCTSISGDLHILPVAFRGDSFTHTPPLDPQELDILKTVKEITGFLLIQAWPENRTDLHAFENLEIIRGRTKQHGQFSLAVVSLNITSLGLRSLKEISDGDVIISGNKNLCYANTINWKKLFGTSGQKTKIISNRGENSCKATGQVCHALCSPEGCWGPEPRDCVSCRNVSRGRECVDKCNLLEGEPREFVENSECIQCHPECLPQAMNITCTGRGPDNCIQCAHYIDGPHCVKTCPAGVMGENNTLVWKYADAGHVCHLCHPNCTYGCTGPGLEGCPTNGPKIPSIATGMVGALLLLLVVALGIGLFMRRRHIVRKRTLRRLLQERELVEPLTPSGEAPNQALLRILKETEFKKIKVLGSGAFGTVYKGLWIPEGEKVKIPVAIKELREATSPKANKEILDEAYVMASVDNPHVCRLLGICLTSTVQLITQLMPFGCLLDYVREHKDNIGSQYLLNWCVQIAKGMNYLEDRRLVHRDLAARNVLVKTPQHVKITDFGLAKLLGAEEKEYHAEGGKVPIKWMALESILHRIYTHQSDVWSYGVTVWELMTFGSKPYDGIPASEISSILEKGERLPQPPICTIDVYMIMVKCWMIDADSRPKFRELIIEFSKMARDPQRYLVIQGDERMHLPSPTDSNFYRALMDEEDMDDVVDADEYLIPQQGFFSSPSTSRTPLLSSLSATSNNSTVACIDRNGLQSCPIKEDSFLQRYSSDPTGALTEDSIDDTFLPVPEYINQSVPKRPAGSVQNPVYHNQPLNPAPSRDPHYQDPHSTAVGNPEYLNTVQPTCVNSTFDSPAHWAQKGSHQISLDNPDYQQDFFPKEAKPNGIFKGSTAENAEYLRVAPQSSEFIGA
Sequence of Torsin-1A-interacting protein 1 (Homo sapiens) (Q5JTV8 whole entry, looked up): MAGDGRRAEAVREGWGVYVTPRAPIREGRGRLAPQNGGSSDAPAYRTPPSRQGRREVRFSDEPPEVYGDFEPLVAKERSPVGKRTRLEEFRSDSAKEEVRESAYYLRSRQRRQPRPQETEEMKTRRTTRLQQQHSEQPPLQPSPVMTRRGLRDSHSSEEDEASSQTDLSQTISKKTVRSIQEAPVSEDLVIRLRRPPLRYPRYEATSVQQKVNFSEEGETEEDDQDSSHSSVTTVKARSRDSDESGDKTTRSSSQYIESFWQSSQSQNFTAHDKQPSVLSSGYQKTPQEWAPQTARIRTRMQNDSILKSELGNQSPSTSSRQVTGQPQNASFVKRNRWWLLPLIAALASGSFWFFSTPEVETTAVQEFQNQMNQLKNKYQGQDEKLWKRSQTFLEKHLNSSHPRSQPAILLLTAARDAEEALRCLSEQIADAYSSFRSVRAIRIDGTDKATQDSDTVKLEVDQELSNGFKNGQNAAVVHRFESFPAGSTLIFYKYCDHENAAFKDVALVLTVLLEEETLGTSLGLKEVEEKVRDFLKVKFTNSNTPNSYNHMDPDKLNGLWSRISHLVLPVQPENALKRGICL
Sequence of Fibroblast growth factor 10 (Homo sapiens) (O15520 whole entry, looked up): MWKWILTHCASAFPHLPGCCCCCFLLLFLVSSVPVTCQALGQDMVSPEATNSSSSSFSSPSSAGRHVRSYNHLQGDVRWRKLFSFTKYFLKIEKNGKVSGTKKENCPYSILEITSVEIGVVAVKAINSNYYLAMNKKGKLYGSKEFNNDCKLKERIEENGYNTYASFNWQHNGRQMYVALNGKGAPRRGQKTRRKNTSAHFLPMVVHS
Sequence of Alpha-bungarotoxin (Bungarus multicinctus) (P60615 whole entry, looked up): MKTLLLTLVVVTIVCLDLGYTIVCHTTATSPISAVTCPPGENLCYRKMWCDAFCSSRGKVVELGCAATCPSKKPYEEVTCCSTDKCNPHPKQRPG
Sequence of Left-right determination factor 2 (Homo sapiens) (O00292 whole entry, looked up): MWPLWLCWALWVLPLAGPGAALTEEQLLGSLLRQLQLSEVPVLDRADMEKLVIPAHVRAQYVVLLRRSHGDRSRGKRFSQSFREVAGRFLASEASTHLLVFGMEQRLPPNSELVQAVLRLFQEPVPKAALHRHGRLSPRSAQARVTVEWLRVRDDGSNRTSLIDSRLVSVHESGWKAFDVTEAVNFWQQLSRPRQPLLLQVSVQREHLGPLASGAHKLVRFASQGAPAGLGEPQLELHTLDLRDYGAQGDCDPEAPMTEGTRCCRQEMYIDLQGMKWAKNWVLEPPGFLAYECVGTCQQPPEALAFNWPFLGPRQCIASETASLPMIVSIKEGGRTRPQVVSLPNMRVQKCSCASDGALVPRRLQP
Sequence of Dickkopf-related protein 1 (Homo sapiens) (O94907 whole entry, looked up): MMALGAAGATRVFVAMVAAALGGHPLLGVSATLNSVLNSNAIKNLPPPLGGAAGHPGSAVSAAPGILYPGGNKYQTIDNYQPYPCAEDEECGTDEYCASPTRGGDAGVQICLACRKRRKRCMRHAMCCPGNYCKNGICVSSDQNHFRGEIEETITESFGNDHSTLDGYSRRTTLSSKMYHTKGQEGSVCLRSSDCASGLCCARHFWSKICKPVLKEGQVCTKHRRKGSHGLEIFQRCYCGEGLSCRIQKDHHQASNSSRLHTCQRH

With `COC(=O)C(CC#Cc1ccc2c(c1)[C@]1(C(=O)N2)[C@H](c2ccccc2OCCO)N2[C@H](c3ccccc3)[C@H](c3ccccc3)OC(=O)[C@H]2[C@@H]1C(=O)NC[C@H](O)c1ccccc1)C(=O)OC`, the composite z-score in experiment [1] is 1.65; in [2] it was -0.378; in [3], 0.702; in experiment [5], 0.928; in experiment [6], 1.26; in [7] it was 0.361. Besides, the composite z-score came to 0.682 in experiment [8]; 0.521 in experiment [9]; 0.897 in experiment [10]; 1.39 in [11]; 0.261 in experiment [13]; 0.0614 in experiment [14]. Besides, the composite z-score in experiment [15] is -0.316; in [16], 0.285; in experiment [17] it was 2.44; in experiment [18] it was 0.108; in [19] it was 2.19; in experiment [20], 0.971. Also, the results for the z-score in experiment [4] and in [12] were -0.267 (inactive) and -2.08, respectively.
`C=CCC(OC(C)=O)[C@@H]1[C@@H](N(Cc2cc3ccccc3o2)C(=O)c2ccc(C)cc2)c2cc(OCCCO)ccc2N1C(=O)Cc1ccc(OC)cc1` (stereo not given in full): the composite z-score in experiment [1] was -0.0682; in experiment [2], -0.199; in [3] it was 0.33; in experiment [5] it was 0.289; in experiment [6], 0.121; in experiment [7] it was -0.147. For the same molecule, the composite z-score was 0.087 in experiment [8]; 0.0807 in [9]; 1.01 in [10]; -0.098 in [11]; -0.0667 in experiment [13]; -0.254 in experiment [14]. The composite z-score in experiment [15] is -0.583; in experiment [16] it was 0.0317; in experiment [17], 0.136; in [18] it was -0.318; in experiment [19], -0.0471; in experiment [20], 0.203. The z-score is -0.669 (inactive) in experiment [4] and -0.169 in experiment [12].
Take `O=C(NCCCCCNC(=O)/C(Cc1ccccc1)=N/O)OCc1ccccc1`: the composite z-score in [1] was -0.263; in [2], -0.314; in experiment [3], -0.603; in [5], 0.0434; in [6], -0.201; in [7], 0.445. Further, the composite z-score in experiment [8] is 0.206; in experiment [9], 0.229; in experiment [10], -0.182; in experiment [11] it was -0.0938; in [13], 0.629; in [14], -0.503. Also, the composite z-score in experiment [15] is -0.592; in [16], -0.0445; in experiment [17], -0.426; in experiment [18] it was -0.633; in experiment [19], 0.154; in [20] it was 0.269. In addition, the z-score in [4] is -1.54 (inactive); in experiment [12], -1.24.
With `CCCC[C@@H]1C[C@H]1[C@@H](NC(=O)Cc1ccccc1)c1ccc(-c2ccccc2)cc1`, the composite z-score in [1] was -0.146; in [2], -0.0423; in [3], 0.712; in [5] it was 0.0191; in experiment [6], 0.117; in experiment [7], 0.172. Also, the composite z-score in experiment [8] is 0.135; in [9], -0.46; in experiment [10], 0.685; in experiment [11] it was 1.24; in [13] it was -0.319; in [14], 0.538. The composite z-score was 0.588 in experiment [15]; -0.0276 in experiment [16]; 0.0098 in [17]; -0.0503 in experiment [18]; 0.487 in experiment [19]; 0.263 in experiment [20]. The z-score in experiment [4] is -1.26 (inactive); in experiment [12], -0.783.
Turning to `Cc1cc(C)c(C(O)C2C=CC3C(=O)NC(=O)C3N2Nc2ccc(Cl)cc2Cl)c(C)c1` (stereo not given), the composite z-score in experiment [1] is 0.651; in [2] it was 0.639; in [3], 1.2; in experiment [5], 0.871; in experiment [6], 0.753; in [7], 0.253. The composite z-score was 0.95 in experiment [8]; -0.0057 in [9]; 1.31 in experiment [10]; 1.4 in experiment [11]; 0.105 in experiment [13]; 2.18 in experiment [14]. The composite z-score is 0.954 in experiment [15]; 0.0489 in experiment [16]; 0.171 in experiment [17]; 1.92 in [18]; 1.78 in experiment [19]; 1 in experiment [20]. Further, the z-score was 0.465 (inactive) in experiment [4] and -0.293 in [12].
